# According to PubChem BioAssay (NCATS):
# Records with an inconclusive call do not appear. Where a call stands in place of a potency, no number is given. The source made the active and inactive calls. The call rests on the fitted dose curve; in most records, active means well fitted curve in the direction sought with a large enough effect; inconclusive means small, poorly fitted or top-dose-only effect, or another doubt; inactive means no such curve, though single readings can be large; an effect the other way counts as inactive or inconclusive.
# Biological target: Luciferin 4-monooxygenase (Photinus pyralis) (UniProt P08659)
# Assay: Primary firefly luciferase (FLuc) qHTS assay for identification of artifact compounds. (AID 1845220); further: nearly all actives have a fitted effect of over 60% in size
# Details: purified firefly luciferase, luminescence, 5 min; series mostly up to 54.1 µM
# In short: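 Titrated compounds were incubated 15 min at RT, protected from light, with luciferin and ATP at 10 uM; reaction started with 10 nM FLuc, luminescence imaged at 5 min, and concentration-response fitted by Hill equation.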
row,Compound,outcome
1,CC[C@H](C)C(=O)O[C@H]1C[C@@H](C)C=C2C=C[C@H](C)[C@H](CC[C@@H]3C[C@@H](O)CC(=O)O3)[C@H]21,inactive
2,O=C(NCC1CN(c2ccc(N3CCOCC3=O)cc2)C(=O)O1)c1ccc(Cl)s1 (centres undefined),inactive
3,CC1=NN(c2ccccc2)C(=O)C1,inactive
4,O=C(O)CCn1c2c(c3ccccc31)C[C@H](NS(=O)(=O)c1ccc(F)cc1)CC2,inactive
5,Nc1nc(F)nc2c1ncn2[C@@H]1O[C@H](CO)[C@@H](O)[C@@H]1O,inactive
6,CC(C(=O)O)c1ccc2c(c1)CC(=O)c1ccccc1S2 (centres undefined),inactive
7,Cc1onc(-c2ccccc2Cl)c1C(=O)N[C@@H]1C(=O)N2[C@@H]1SC(C)(C)[C@@H]2C(=O)O,inactive
8,CCCCc1oc2ccc(NS(C)(=O)=O)cc2c1C(=O)c1ccc(OCCCN(CCCC)CCCC)cc1,inactive
9,CC1(C)[C@H](C(=O)O)N2C(=O)C[C@H]2S1(=O)=O,inactive
10,CNC(=O)c1cc(Oc2ccc(NC(=O)Nc3ccc(Cl)c(C(F)(F)F)c3)cc2)ccn1,inactive

# Tested on: not listed separately
# Assay: Primary fluorescence-based thiol-reactive (MSTI) qHTS assay for identification of artifact compounds. (AID 1845221); further: nearly all actives have a fitted effect of over 65% in size; further: potency means the concentration at half of the fitted maximal effect
# Details: MSTI thiol-reactivity probe, 1 h; series mostly up to 53.8 µM
# In short: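 Curve-fitted percent inhibition (4-parameter Hill) derived from fluorescence, Ex 525/Em 598 nm, scaled with Acetyl-MSTI and MSTI; 1 h incubation at room temperature.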
row,Compound,Potency
1,CC[C@H](C)C(=O)O[C@H]1C[C@@H](C)C=C2C=C[C@H](C)[C@H](CC[C@@H]3C[C@@H](O)CC(=O)O3)[C@H]21,inactive
2,O=C(NCC1CN(c2ccc(N3CCOCC3=O)cc2)C(=O)O1)c1ccc(Cl)s1 (centres undefined),inactive
3,CC1=NN(c2ccccc2)C(=O)C1,8.44 µM (active)
4,O=C(O)CCn1c2c(c3ccccc31)C[C@H](NS(=O)(=O)c1ccc(F)cc1)CC2,1.68 µM (active)
5,Nc1nc(F)nc2c1ncn2[C@@H]1O[C@H](CO)[C@@H](O)[C@@H]1O,inactive
6,CC(C(=O)O)c1ccc2c(c1)CC(=O)c1ccccc1S2 (centres undefined),inactive
7,Cc1onc(-c2ccccc2Cl)c1C(=O)N[C@@H]1C(=O)N2[C@@H]1SC(C)(C)[C@@H]2C(=O)O,inactive
8,CC1(C)[C@H](C(=O)O)N2C(=O)C[C@H]2S1(=O)=O,inactive
9,CNC(=O)c1cc(Oc2ccc(NC(=O)Nc3ccc(Cl)c(C(F)(F)F)c3)cc2)ccn1,inactive

# Tested on: Nanoluciferase (engineered Oplophorus gracilirostris luciferase)
# Assay: Primary Nanoluciferase (NLuc) qHTS assay for identification of artifact compounds. (AID 1845222);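 further: NLuc secreted into diluted conditioned medium of S16 cells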
# Details: NLuc-conditioned medium, Nano-Glo luminescence, 5 min; series mostly up to 54.1 µM
# In short: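 qHTS format, against NLuc in S16 cell-conditioned medium. Nano-Glo substrate 1:100 was added after 15 min at room temperature. Luminescence was taken after a further 5 min.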
row,Compound,outcome
1,CC[C@H](C)C(=O)O[C@H]1C[C@@H](C)C=C2C=C[C@H](C)[C@H](CC[C@@H]3C[C@@H](O)CC(=O)O3)[C@H]21,inactive
2,O=C(NCC1CN(c2ccc(N3CCOCC3=O)cc2)C(=O)O1)c1ccc(Cl)s1 (centres undefined),inactive
3,CC1=NN(c2ccccc2)C(=O)C1,inactive
4,O=C(O)CCn1c2c(c3ccccc31)C[C@H](NS(=O)(=O)c1ccc(F)cc1)CC2,inactive
5,Nc1nc(F)nc2c1ncn2[C@@H]1O[C@H](CO)[C@@H](O)[C@@H]1O,inactive
6,CC(C(=O)O)c1ccc2c(c1)CC(=O)c1ccccc1S2 (centres undefined),inactive
7,Cc1onc(-c2ccccc2Cl)c1C(=O)N[C@@H]1C(=O)N2[C@@H]1SC(C)(C)[C@@H]2C(=O)O,inactive
8,CCCCc1oc2ccc(NS(C)(=O)=O)cc2c1C(=O)c1ccc(OCCCN(CCCC)CCCC)cc1,inactive
9,CC1(C)[C@H](C(=O)O)N2C(=O)C[C@H]2S1(=O)=O,inactive
10,CNC(=O)c1cc(Oc2ccc(NC(=O)Nc3ccc(Cl)c(C(F)(F)F)c3)cc2)ccn1,inactive
